Assay outcomes as filed in PubChem BioAssay.
Giardia killer – Small Molecules that selectively kill Giardia lamblia: qHTS; Giardia lamblia trophozoite viability; activity change, % at 7.66 µM, hits read low; hit rate 0.15% among 340,000; in the data active means activity change below about -80%; inconclusive means between about -30% and that limit;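 further: parasites exposed to compound for two days anaerobically before the ATP read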
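Luminescent ATP signal served as the viability read-out, measured 15-30 min after adding ATP detection reagent to trophozoites that had been incubated with compounds for 48 hrs at 37 deg C anaerobically at 100 cells/well.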
Nrf2 block – Nrf2 qHTS screen for inhibitors. A549 ARE-Fluc reporter, luciferase luminescence, 18-24 h. hit rate 2.1% among 360,000. Potency, µM (titrated, usually from 46 µM), for the others: at the top dose activity change, negative = inhibition, usual class: inhibitors; further: potency means the concentration at half of the fitted maximal effect; nearly all actives have a fitted effect of over 60% in size
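Quantitative HTS in A549 cells stably bearing an antioxidant response element-firefly luciferase construct. Inhibition of Nrf2-driven transcription was scored by luminescence after 18-24 h of compound exposure at 37 °C.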
A549 viability – Nrf2 qHTS screen for inhibitors: counterscreen for cytotoxicity; A549 ARE-Fluc cells, CellTiter-Fluor viability, 18-24 h; Potency, µM (series often up to 46 µM), inactives show top-dose activity change, negative = cytotoxicity, hits mostly inhibitors; hit rate 0.16% among 390,000; further: potency means the concentration at half of the fitted maximal effect
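A549 ARE-Fluc cells in 5% FBS OPTI-MEM, 5000 cells/well, rested 2 h then exposed to compounds in concentration-response for 18-24 h at 37 °C. Viability by CellTiter-Fluor fluorescence (Ex 405/Em 525) after 30 min; luciferase luminescence (BugLite, 15 min, RT) read afterwards.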
KB-V1 cytotox – qHTS assay for MDR1-selective chemotherapeutics: Primary screen using the drug-selected MDR subline cells KB-V1 | hit rate 3.4% among 400,000 | KB-V1 MDR cells viability, CellTiter-Glo, 72 h | AID 1347076, 2019 | Potency, µM (top dose mostly 46.1 µM), most hits filed as cytotoxic; further: potency means the concentration at half of the fitted maximal effect; nearly all actives have a fitted effect of over 60% in size
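KB-V1 cells (P-gp-expressing MDR subline of KB-3-1) in phenol-red-free DMEM with 10% FBS were exposed to library compounds over a concentration series for 72 h at 37 degrees C. Viability read by CellTiter-Glo luminescence; concentration-effect curves fitted after normalization.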
KB-3-1 cytotox – qHTS assay for MDR1-selective chemotherapeutics: Primary screen using the parental adenocarcinoma cell KB-3-1 | Potency, µM (doses to about 46.1 µM), actives largely listed as cytotoxic | KB-3-1 viability, CellTiter-Glo ATP luminescence, 72 h | hit rate 1.4% among 400,000; further: potency means the concentration at half of the fitted maximal effect; nearly all actives have a fitted effect of over 60% in size
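KB-3-1 cells, DMEM (no phenol red) + 10% FBS; compound by pin transfer, 72 h, 37 °C. Readout: CellTiter-Glo luminescence after 10 min. Data normalized, curve-fitted.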
PI4K2A inh – qHTS for small molecular inhibitors of PI4K2A. Phosphatidylinositol 4-kinase type 2-alpha (Homo sapiens), Q9BTU6. purified PI4K2A, ADP-Glo luminescence, 1 h; stronger effect = lower value. activity change, negative = inhibition, % at 76.9 µM. hit rate 0.13% among 420,000. AID 1346378, 2018; in the data active means activity change below about -50%; inconclusive means mostly about -30% to -49%;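 further: -100% = wells without enzyme as full effect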
Target sequence (Q9BTU6 whole entry, looked up): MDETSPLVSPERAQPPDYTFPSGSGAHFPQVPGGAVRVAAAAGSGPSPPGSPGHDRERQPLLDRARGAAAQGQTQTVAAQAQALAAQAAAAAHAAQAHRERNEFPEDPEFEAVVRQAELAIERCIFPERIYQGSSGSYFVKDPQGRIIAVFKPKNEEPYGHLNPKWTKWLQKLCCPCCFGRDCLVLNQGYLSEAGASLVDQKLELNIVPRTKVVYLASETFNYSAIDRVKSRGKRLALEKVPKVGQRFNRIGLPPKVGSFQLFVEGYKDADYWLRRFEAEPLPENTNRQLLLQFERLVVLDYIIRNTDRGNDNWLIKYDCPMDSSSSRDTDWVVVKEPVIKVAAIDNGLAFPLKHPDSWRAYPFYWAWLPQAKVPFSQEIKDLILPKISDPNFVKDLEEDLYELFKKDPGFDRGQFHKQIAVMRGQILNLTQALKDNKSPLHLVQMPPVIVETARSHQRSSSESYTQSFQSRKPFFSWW
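PI4K2A activity was measured by ADP-Glo luminescence: enzyme (4 ug/mL stock) and phosphatidylinositol (1.2 mM stock) in Tris pH 7.5/MgCl2/EGTA/Triton X-100 buffer were reacted with ATP (300 microM stock) for one hour at ambient temperature.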
An asterisk follows results filed as active. The list is not random: actives were taken first. Their share in the collection is about 5.7%. Unless noted, the call rests on the fitted dose curve; in most records, active means well fitted curve in the direction sought with a large enough effect; inconclusive means small, poorly fitted or top-dose-only effect, or another doubt; inactive means no such curve, though single readings can be large; an effect the other way counts as inactive or inconclusive. Unless noted, on the % scale 0 is the no-effect control and ±100 the full control effect.

Screening Cc1noc(C)c1COc1ccc(C(=O)NNC(=O)c2ccccc2)cc1 returned Giardia killer -20, Nrf2 block 13%, A549 viability -11%, KB-V1 cytotox 7.3µM*, KB-3-1 cytotox 4.6µM* and PI4K2A inh -2.
For C#CCn1c(S(=O)(=O)Cc2ccc(C)cc2)nc(-c2ccccc2)c1-c1ccccc1 the results were Giardia killer -1, Nrf2 block inconclusive, A549 viability -13%, KB-V1 cytotox 6.5µM*, KB-3-1 cytotox 6.5µM* and PI4K2A inh 1.
`c1ccc(Nc2nc(NCc3ccco3)c3ccccc3n2)cc1` gave Giardia killer 18, Nrf2 block inconclusive, A549 viability -8%, KB-V1 cytotox inconclusive, KB-3-1 cytotox inconclusive and PI4K2A inh 1.
`COc1cc2c(NC3CCN(C)CC3)nc(N3CCCN(C)CC3)nc2cc1OCC1CCNCC1` gave KB-V1 cytotox inconclusive and KB-3-1 cytotox inactive.
CC1(C)Cc2nc3oc4c(N(CCO)Cc5ccccc5)ncnc4c3cc2CO1 was read as Giardia killer 3, Nrf2 block inconclusive, A549 viability 5%, KB-V1 cytotox 15µM*, KB-3-1 cytotox inactive and PI4K2A inh -2.
COc1ccc(NC(=O)CSc2nncs2)cc1S(=O)(=O)N1CCCCC1 was read as Giardia killer 11, Nrf2 block -8%, A549 viability -5%, KB-V1 cytotox inactive, KB-3-1 cytotox inactive and PI4K2A inh 0.
Cc1ccc(SCc2ccc(C(=O)Nc3cc([N+](=O)[O-])ccc3C)cc2)cc1 was read as Giardia killer 7, Nrf2 block 15µM*, A549 viability -9%, KB-V1 cytotox inactive, KB-3-1 cytotox inactive and PI4K2A inh 0.
Screening CCOC(=O)c1ccc(N2C(=O)c3n[nH]c(-c4ccco4)c3C2c2cccc([N+](=O)[O-])c2)cc1 (centres undefined) returned Giardia killer 42, Nrf2 block inconclusive, A549 viability inconclusive, KB-V1 cytotox 18µM*, KB-3-1 cytotox inconclusive and PI4K2A inh -7.
`CN(C)C(CNC(=O)c1cc(S(=O)(=O)N(C)c2ccc(F)cc2)ccc1Cl)c1cccs1` (centres undefined) gave Giardia killer -12, Nrf2 block -29%, A549 viability 9%, KB-V1 cytotox 4.1µM*, KB-3-1 cytotox inconclusive and PI4K2A inh 1.
For S=Cc1ccc(/C=C/c2ccnc3ccccc23)cc1 the results were KB-V1 cytotox inactive and KB-3-1 cytotox inconclusive.
Screening Cc1c(CNC(=O)c2nn3c(c2Cl)NC(c2ccccc2)CC3C(F)(F)F)cnn1C (centres undefined) returned Giardia killer -13, Nrf2 block inconclusive, A549 viability -21%, KB-V1 cytotox 21µM*, KB-3-1 cytotox inactive and PI4K2A inh 3.
`Cc1cc(C(=O)O[C@H]2CCC[C@@]3(C(=O)N(Cc4ccccc4)c4ccccc43)[C@H]2NC(=O)CCc2ccccc2)no1` gave PI4K2A inh 5.
`O=C(Nc1ccc(Cl)cn1)c1ccc(COc2ccccc2Br)o1` gave Giardia killer -12, Nrf2 block inconclusive, A549 viability 2%, KB-V1 cytotox inconclusive, KB-3-1 cytotox inactive and PI4K2A inh -2.
`Cn1c(=O)c2c(nc(SCCN3CCOCC3)n2Cc2cccc3ccccc23)n(C)c1=O` gave Giardia killer 3, Nrf2 block -10%, A549 viability -3%, KB-V1 cytotox 4.1µM*, KB-3-1 cytotox inactive and PI4K2A inh 3.
`COc1ccccc1NC(=O)CSc1nncn2c1cc1sccc12` gave Nrf2 block -26%, A549 viability 2% and PI4K2A inh 8.
